Here are results for 18 sequences from PMC11006913.

Assay in all cases: PBM; 200 nM protein, PBS
Common to all, as to settings: dsDNA, one strand shown

Test [1] addresses HOXC9 (Homo sapiens, UniProt P31274 178-260, K195R).
Test [2] addresses HOXC9 (Homo sapiens, UniProt P31274 178-260).
Test [3] addresses HOXC9 (Homo sapiens, UniProt P31274 178-260, R193K).
Test [4] has as its target ALX3 (Homo sapiens, UniProt O95076 139-225).
Test [5] deals with PROP1 (Homo sapiens, UniProt O75360 56-141).
Test [6] has as its target PROP1 (Homo sapiens, UniProt O75360 56-141, R99H).
For test [7], the target named is HOXC9 (Homo sapiens, UniProt P31274 178-260, R222W).
Chain of HOXC9 (Homo sapiens, UniProt P31274 178-260, R222W) (P31274 178-260 R222W): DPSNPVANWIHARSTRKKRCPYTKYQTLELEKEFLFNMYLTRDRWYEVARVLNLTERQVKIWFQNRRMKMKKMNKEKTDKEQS
For test [8], the target named is PROP1 (Homo sapiens, UniProt O75360 56-141, F88S).
Chain of PROP1 (Homo sapiens, UniProt O75360 56-141, F88S) (O75360 56-141 F88S): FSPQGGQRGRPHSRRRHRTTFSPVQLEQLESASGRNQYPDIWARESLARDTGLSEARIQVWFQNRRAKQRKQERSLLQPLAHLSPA

Chain of HOXC9 (Homo sapiens, UniProt P31274 178-260, K195R) (P31274 178-260 K195R): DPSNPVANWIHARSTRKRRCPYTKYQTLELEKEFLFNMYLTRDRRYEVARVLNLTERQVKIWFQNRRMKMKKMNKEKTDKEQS
Chain of HOXC9 (Homo sapiens, UniProt P31274 178-260, R193K) (P31274 178-260 R193K): as the sequence (P31274 178-260 R222W) above, with R16K, W45R counted along it
Chain of HOXC9 (Homo sapiens, UniProt P31274 178-260) (P31274 178-260): as the sequence (P31274 178-260 R222W) above, with W45R counted along it
Chain of PROP1 (Homo sapiens, UniProt O75360 56-141) (O75360 56-141): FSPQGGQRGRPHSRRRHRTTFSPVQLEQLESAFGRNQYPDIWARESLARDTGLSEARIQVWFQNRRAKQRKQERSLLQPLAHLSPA
Chain of ALX3 (O95076 139-225): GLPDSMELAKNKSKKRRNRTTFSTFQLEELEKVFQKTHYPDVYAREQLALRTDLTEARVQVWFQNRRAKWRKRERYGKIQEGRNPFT
Chain of PROP1 (Homo sapiens, UniProt O75360 56-141, R99H) (O75360 56-141 R99H): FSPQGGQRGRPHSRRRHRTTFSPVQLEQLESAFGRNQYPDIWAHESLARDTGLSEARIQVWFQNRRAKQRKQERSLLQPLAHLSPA

For CGTAAAGA, the binding signal in test [1] is 11.1 upbm affinity estimate (log intensity, higher = more binding, comparable within an allelic series); in test [2], 11.2 upbm affinity estimate (log intensity, higher = more binding, comparable within an allelic series); in test [3], 11.2 upbm affinity estimate (log intensity, higher = more binding, comparable within an allelic series).

Regarding TTATACAA, the binding signal in test [1] is 11.1 upbm affinity estimate (log intensity, higher = more binding, comparable within an allelic series); in test [2], 11.1 upbm affinity estimate (log intensity, higher = more binding, comparable within an allelic series); in test [3], 11.2 upbm affinity estimate (log intensity, higher = more binding, comparable within an allelic series); in test [4], 9.71 upbm affinity estimate (log intensity, higher = more binding, comparable within an allelic series).

CTGGACGC: the binding signal in test [1] is 9.6 upbm affinity estimate (log intensity, higher = more binding, comparable within an allelic series); in test [2] it was 9.69 upbm affinity estimate (log intensity, higher = more binding, comparable within an allelic series); in test [3], 9.69 upbm affinity estimate (log intensity, higher = more binding, comparable within an allelic series); in test [5], 6.69 upbm affinity estimate (log intensity, higher = more binding, comparable within an allelic series); in test [6], 6.62 upbm affinity estimate (log intensity, higher = more binding, comparable within an allelic series); in test [7], 9.74 upbm affinity estimate (log intensity, higher = more binding, comparable within an allelic series). Also, the binding signal in test [8] was 6.59 upbm affinity estimate (log intensity, higher = more binding, comparable within an allelic series).

Regarding AGGGGGTG, the binding signal is 9.33 upbm affinity estimate (log intensity, higher = more binding, comparable within an allelic series) in test [1]; 9.51 upbm affinity estimate (log intensity, higher = more binding, comparable within an allelic series) in test [2]; 9.39 upbm affinity estimate (log intensity, higher = more binding, comparable within an allelic series) in test [3]; 9.42 upbm affinity estimate (log intensity, higher = more binding, comparable within an allelic series) in test [7].

With CCCCAGGG, the binding signal in test [1] was 9.62 upbm affinity estimate (log intensity, higher = more binding, comparable within an allelic series); in test [2], 9.8 upbm affinity estimate (log intensity, higher = more binding, comparable within an allelic series); in test [3] it was 9.59 upbm affinity estimate (log intensity, higher = more binding, comparable within an allelic series); in test [7] it was 9.62 upbm affinity estimate (log intensity, higher = more binding, comparable within an allelic series).

Regarding ATTATCGG, the binding signal in test [1] was 11.3 upbm affinity estimate (log intensity, higher = more binding, comparable within an allelic series); in test [2], 11.5 upbm affinity estimate (log intensity, higher = more binding, comparable within an allelic series); in test [3], 11.4 upbm affinity estimate (log intensity, higher = more binding, comparable within an allelic series).

Take AGTATTAT: the binding signal in test [1] is 11.6 upbm affinity estimate (log intensity, higher = more binding, comparable within an allelic series); in test [2], 11.6 upbm affinity estimate (log intensity, higher = more binding, comparable within an allelic series); in test [3], 11.6 upbm affinity estimate (log intensity, higher = more binding, comparable within an allelic series).

In the case of AGTATAAC, the binding signal in test [1] was 11 upbm affinity estimate (log intensity, higher = more binding, comparable within an allelic series); in test [2], 11 upbm affinity estimate (log intensity, higher = more binding, comparable within an allelic series); in test [3], 11 upbm affinity estimate (log intensity, higher = more binding, comparable within an allelic series).

With CATTTAGA, the binding signal was 11.1 upbm affinity estimate (log intensity, higher = more binding, comparable within an allelic series) in test [1]; 11.1 upbm affinity estimate (log intensity, higher = more binding, comparable within an allelic series) in test [2]; 11.3 upbm affinity estimate (log intensity, higher = more binding, comparable within an allelic series) in test [3].

For TAAGAATA, the binding signal is 10.9 upbm affinity estimate (log intensity, higher = more binding, comparable within an allelic series) in test [1]; 10.8 upbm affinity estimate (log intensity, higher = more binding, comparable within an allelic series) in test [2]; 10.9 upbm affinity estimate (log intensity, higher = more binding, comparable within an allelic series) in test [3].

On to ATATGAAA, for which the binding signal in test [1] is 11.4 upbm affinity estimate (log intensity, higher = more binding, comparable within an allelic series); in test [2], 11.3 upbm affinity estimate (log intensity, higher = more binding, comparable within an allelic series); in test [3], 11.4 upbm affinity estimate (log intensity, higher = more binding, comparable within an allelic series).

In the case of ATTGTATG, the binding signal in test [1] is 11.1 upbm affinity estimate (log intensity, higher = more binding, comparable within an allelic series); in test [2], 11 upbm affinity estimate (log intensity, higher = more binding, comparable within an allelic series); in test [3], 11.1 upbm affinity estimate (log intensity, higher = more binding, comparable within an allelic series).

For CGCATTTA, the binding signal in test [1] was 11.1 upbm affinity estimate (log intensity, higher = more binding, comparable within an allelic series); in test [2] it was 11.2 upbm affinity estimate (log intensity, higher = more binding, comparable within an allelic series); in test [3], 11.2 upbm affinity estimate (log intensity, higher = more binding, comparable within an allelic series).

Take CCAGCCCG: the binding signal in test [1] was 9.66 upbm affinity estimate (log intensity, higher = more binding, comparable within an allelic series); in test [2] it was 9.72 upbm affinity estimate (log intensity, higher = more binding, comparable within an allelic series); in test [3], 9.7 upbm affinity estimate (log intensity, higher = more binding, comparable within an allelic series); in test [7], 9.67 upbm affinity estimate (log intensity, higher = more binding, comparable within an allelic series).

In the case of ATAGTCAA, the binding signal is 10.7 upbm affinity estimate (log intensity, higher = more binding, comparable within an allelic series) in test [1]; 10.7 upbm affinity estimate (log intensity, higher = more binding, comparable within an allelic series) in test [2]; 10.8 upbm affinity estimate (log intensity, higher = more binding, comparable within an allelic series) in test [3].

For the sequence CCTCCAGG, the binding signal in test [1] is 9.43 upbm affinity estimate (log intensity, higher = more binding, comparable within an allelic series); in test [2] it was 9.47 upbm affinity estimate (log intensity, higher = more binding, comparable within an allelic series); in test [3], 9.34 upbm affinity estimate (log intensity, higher = more binding, comparable within an allelic series); in test [7], 9.67 upbm affinity estimate (log intensity, higher = more binding, comparable within an allelic series).

In the case of AGACCAGG, the binding signal in test [1] was 9.63 upbm affinity estimate (log intensity, higher = more binding, comparable within an allelic series); in test [2] it was 9.68 upbm affinity estimate (log intensity, higher = more binding, comparable within an allelic series); in test [3], 9.61 upbm affinity estimate (log intensity, higher = more binding, comparable within an allelic series); in test [7], 9.71 upbm affinity estimate (log intensity, higher = more binding, comparable within an allelic series).

Consider CACTAATA, for which the binding signal in test [1] is 11.3 upbm affinity estimate (log intensity, higher = more binding, comparable within an allelic series); in test [2], 11.4 upbm affinity estimate (log intensity, higher = more binding, comparable within an allelic series); in test [3], 11.4 upbm affinity estimate (log intensity, higher = more binding, comparable within an allelic series).
